Results reported in PubChem BioAssay.
For part of these data: Results with a measured potency or affinity are listed apart. Activity calls are given as the source filed them.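 How the source made its calls, unless noted: active means primary screen hit whose fluorescence ratio, in both repeats, exceeds the weak agonist control mean by 3 SD; inactive means the rest.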

How the values were obtained:
[1] = system: TRPC4 beta (transient receptor potential cation channel C4), mouse; experiment: activators of mouse TRPC4 channel, confirmation, cell-based, Fluo4 calcium, HEK293 TRPC4beta/mu-opioid, duplicates, 10 µM (AID 2426;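 active means fluorescence ratio normalized to control raised more than 50% in primary screen plus both repeat runs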); conditions: Fluo4 calcium fluorescence, at 10 µM; active compounds read high
[2] = system: transient receptor potential cation channel C4 beta (TRPC4), mouse; experiment: activators of mouse TRPC4 channel, confirmation, cell-based, second round, Fluo4, HEK293 TRPC4beta/mu-opioid, 1 µM (AID 2461;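 active means primary screen active and over 50% activation in each of two duplicate runs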); conditions: Fluo4 calcium fluorescence, at 1 µM; active compounds read high
[3] = system: TRPC4 (transient receptor potential cation channel C4 beta), mouse; experiment: positive allosteric modulators of mouse TRPC4, confirmation, cell-based, second round, Fluo-4, HEK293 TRPC4beta/mu-opioid, 1 µM (AID 2554); conditions: DAMGO EC20, Fluo-4 calcium flux, at 1 µM; active compounds read high
[4] = system: TRPC4 beta (transient receptor potential cation channel C4), mouse; experiment: positive allosteric modulators of mouse TRPC4, confirmation, cell-based, Fluo-4, HEK293 TRPC4beta/mu-opioid (AID 2555;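 active means primary screen hit whose calcium fluorescence ratio, in both repeats, exceeds the weak agonist control mean by 3 SD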); conditions: DAMGO EC20, Fluo-4 calcium flux, at 10 µM; active compounds read high
[5] = molecular target: Short transient receptor potential channel 4 (Mus musculus) (UniProt Q9QUQ5); experiment: inhibitors of mouse TRPC4 channel, confirmation, cell-based, Fluo4, HEK293 TRPC4beta/mu-opioid (AID 2636;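 active means calcium signal cut by more than 3 SD below the full-agonist control yet still positive, in both repeats and the earlier primary screen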); conditions: DAMGO, Fluo4 calcium flux, at 10 µM; active compounds read high
Sequence of Short transient receptor potential channel 4 (Mus musculus) (Q9QUQ5 whole entry, looked up): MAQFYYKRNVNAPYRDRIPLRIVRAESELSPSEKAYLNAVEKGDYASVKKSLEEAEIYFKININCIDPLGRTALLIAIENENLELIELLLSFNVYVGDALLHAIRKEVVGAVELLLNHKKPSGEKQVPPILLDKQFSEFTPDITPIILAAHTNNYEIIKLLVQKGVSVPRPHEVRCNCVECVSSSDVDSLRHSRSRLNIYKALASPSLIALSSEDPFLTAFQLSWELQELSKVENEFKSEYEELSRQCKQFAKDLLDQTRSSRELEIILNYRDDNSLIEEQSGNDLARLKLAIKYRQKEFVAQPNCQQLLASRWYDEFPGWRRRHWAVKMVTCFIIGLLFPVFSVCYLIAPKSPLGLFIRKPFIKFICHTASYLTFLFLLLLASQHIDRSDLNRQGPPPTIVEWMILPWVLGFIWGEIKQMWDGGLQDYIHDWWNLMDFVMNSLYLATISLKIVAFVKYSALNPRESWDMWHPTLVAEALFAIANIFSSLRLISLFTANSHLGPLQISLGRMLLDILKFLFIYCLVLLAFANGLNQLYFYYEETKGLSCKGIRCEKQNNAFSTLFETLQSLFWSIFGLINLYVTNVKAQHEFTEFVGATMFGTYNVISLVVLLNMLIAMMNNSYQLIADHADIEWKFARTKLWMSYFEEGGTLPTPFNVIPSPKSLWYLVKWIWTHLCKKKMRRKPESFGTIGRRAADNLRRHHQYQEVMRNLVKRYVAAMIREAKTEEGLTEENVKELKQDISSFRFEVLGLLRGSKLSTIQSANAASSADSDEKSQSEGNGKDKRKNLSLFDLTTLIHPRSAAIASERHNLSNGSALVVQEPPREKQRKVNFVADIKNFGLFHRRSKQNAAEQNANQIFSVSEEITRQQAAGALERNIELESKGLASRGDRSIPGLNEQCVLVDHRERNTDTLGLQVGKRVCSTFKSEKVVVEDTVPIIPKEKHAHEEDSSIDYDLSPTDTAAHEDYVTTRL

[6] = molecular target: Short transient receptor potential channel 4 (Mus musculus) (UniProt Q9QUQ5); experiment: inhibitors of mouse TRPC4 channel, confirmation, cell-based, second round, Fluo4, HEK293 TRPC4beta/mu-opioid, 1 µM (AID 2637;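 active means calcium signal ratio cut to more than 3 SD under the fully stimulated control mean yet still positive, in both repeats and the primary screen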); conditions: Fluo4 calcium flux, DAMGO, at 1 µM; active compounds read high
[7] = molecular target: Short transient receptor potential channel 4 (Mus musculus) (UniProt Q9QUQ5); experiment: mouse TRPC4 channel activators, dose response, cell-based, HEK293 TRPC4/mu-opioid, Fluo-4 calcium (AID 434937;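 active means primary screen activator hit with a dose response curve and TRPC4 channel activation at any tested dose; inactive means no activation, no dose response, or not a primary hit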)
[8] = molecular target: Short transient receptor potential channel 4 (Mus musculus) (UniProt Q9QUQ5); experiment: TRPC4 positive allosteric modulators, dose response, cell-based, HEK293 TRPC4/mu-opioid, Fluo-4 calcium, EC20 DAMGO (AID 434941;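 active means earlier screen potentiator hit that boosts the TRPC4 ion channel at some dose, with a dose response; inactive means no potentiation, no dose response, or not a prior hit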;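 further: calcium entry triggered by an EC20 dose of DAMGO at the co-expressed mu-opioid receptor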)
[9] = molecular target: Short transient receptor potential channel 4 (Mus musculus) (UniProt Q9QUQ5); experiment: mouse TRPC4 channel inhibitors, dose response, cell-based, HEK293 TRPC4/mu-opioid, Fluo-4 calcium (AID 434942;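 active means primary screen inhibitor hit that blocks the TRPC4 channel at some tested dose, yielding a dose curve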)
[10] = molecular target: Short transient receptor potential channel 6 (Mus musculus) (UniProt Q61143); experiment: inhibition of mouse TRPC6 channel, confirmation, selectivity assay for TRPC4 inhibitor project, cell-based, HEK293, membrane potential dye, duplicate (AID 434948;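 active means active in primary screen and both duplicates, each dropping signal beyond three positive-control SD with fluorescence still positive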); conditions: HEK293 TRPC6, membrane potential dye fluorescence, at 10 µM, stimulated with maximal-effect acetylcholine; active compounds read high
Sequence of Short transient receptor potential channel 6 (Mus musculus) (Q61143 whole entry, looked up): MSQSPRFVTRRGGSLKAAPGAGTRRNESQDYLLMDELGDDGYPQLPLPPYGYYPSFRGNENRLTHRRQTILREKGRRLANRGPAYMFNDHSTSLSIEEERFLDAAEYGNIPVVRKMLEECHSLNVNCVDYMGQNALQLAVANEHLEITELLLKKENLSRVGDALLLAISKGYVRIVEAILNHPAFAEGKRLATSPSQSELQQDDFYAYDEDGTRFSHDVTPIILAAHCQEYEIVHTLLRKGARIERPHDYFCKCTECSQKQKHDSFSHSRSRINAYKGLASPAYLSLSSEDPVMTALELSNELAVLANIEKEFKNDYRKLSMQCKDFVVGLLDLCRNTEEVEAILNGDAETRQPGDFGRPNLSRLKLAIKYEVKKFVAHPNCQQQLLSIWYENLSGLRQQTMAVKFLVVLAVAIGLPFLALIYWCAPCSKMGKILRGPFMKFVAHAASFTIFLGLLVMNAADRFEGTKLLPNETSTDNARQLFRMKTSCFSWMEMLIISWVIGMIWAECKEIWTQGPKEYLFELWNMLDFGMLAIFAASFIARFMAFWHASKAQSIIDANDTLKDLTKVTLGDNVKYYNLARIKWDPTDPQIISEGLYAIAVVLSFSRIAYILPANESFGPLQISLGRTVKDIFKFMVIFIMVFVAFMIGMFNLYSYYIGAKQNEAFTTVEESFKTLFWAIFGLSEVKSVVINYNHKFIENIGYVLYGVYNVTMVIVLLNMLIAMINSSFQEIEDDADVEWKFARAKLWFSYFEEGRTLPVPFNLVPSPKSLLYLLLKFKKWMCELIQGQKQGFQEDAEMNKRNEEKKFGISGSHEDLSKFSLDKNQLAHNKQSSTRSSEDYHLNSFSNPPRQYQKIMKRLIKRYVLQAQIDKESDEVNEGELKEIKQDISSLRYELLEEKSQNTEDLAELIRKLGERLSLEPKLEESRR

[11] = molecular target: Short transient receptor potential channel 6 (Mus musculus) (UniProt Q61143); experiment: activation of mouse TRPC6 channel, confirmation, selectivity assay for TRPC4 activator project, cell-based, HEK293, membrane potential dye, duplicate (AID 434950;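 active means membrane potential signal rise above negative control mean plus 3 SD in both duplicates, also active in the earlier TRPC4 screen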); conditions: HEK293 TRPC6, membrane potential fluorescence, at 10 µM; active compounds read high
[12] = molecular target: Short transient receptor potential channel 6 (Mus musculus) (UniProt Q61143); experiment: TRPC6 potentiation by TRPC4 potentiator hits, confirmation, selectivity assay for TRPC4 potentiator project, HEK293 cells, membrane potential dye, duplicate (AID 434952;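 active means compound raising the membrane signal above positive-control mean plus 3 SD in both repeats, and a primary screen hit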); conditions: HEK293 TRPC6, membrane potential dye fluorescence, at 10 µM, maximal acetylcholine added after compound; active compounds read high
[13] = molecular target: Short transient receptor potential channel 4 (Mus musculus) (UniProt Q9QUQ5); experiment: calcium flux activators in TRPC4/5HT1a cells, counter-screen for TRPC4 activator project, cell-based, second counter screen, HEK293 TRPC4/5HT1a, Fluo-4 (AID 434977;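 active means calcium signal rise above buffer-control mean plus 5 SD in both duplicates, and also a hit in the primary screen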); conditions: Fluo-4 calcium flux, at 10 µM; active compounds read high
[14] = calcium flux inhibitors in TRPC4/5HT1a cells, confirmation, counter-screen for TRPC4 inhibitor project, cell-based, second counter screen, HEK293 TRPC4/5HT1a, Fluo-4 (AID 434978;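 active means primary screen active whose calcium signal fell more than 3 SD beyond the full-serotonin control mean in both duplicate plates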;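 further: serotonin given first at submaximal then at maximal dose after compound preincubation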); conditions: Fluo-4 calcium flux, at 10 µM, serotonin added to trigger calcium flux; active compounds read high
[15] = system: TRPC4 (mouse), co-expressed with 5HT1a in HEK293; experiment: calcium flux potentiators in TRPC4/5HT1a cells, confirmation, counter-screen for TRPC4 potentiator project, cell-based, second counter screen, HEK293 TRPC4/5HT1a, Fluo-4 (AID 434979;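 active means signal rise over 3 SD above mean of control wells given weak agonist, in both repeats and first screen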); conditions: Fluo-4 calcium flux, at 10 µM, serotonin added at its EC20 dose; active compounds read high
[16] = calcium flux activation in mu-opioid HEK293 cells, confirmation, counter-screen for TRPC4 activator project, cell-based, HEK293 mu-opioid receptor line (AID 449723;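 active means hit in primary screen, with calcium signal over 5 SD above buffer well mean in both duplicates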;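 further: counter screen cells carry the mu-opioid receptor alone and lack TRPC4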); conditions: Fluo-4 calcium fluorescence, at 10 µM; active compounds read high
[17] = calcium flux enhancement in mu-opioid HEK293 cells, confirmation, counter-screen for TRPC4 allosteric potentiator project, cell-based, HEK293 mu-opioid receptor line (AID 449724;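 active means calcium signal rise more than 3 SD above the low-dose agonist control mean, in both duplicate plates and the primary screen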); conditions: Fluo-4 calcium flux, at 10 µM, compound added before EC20 DAMGO stimulus; active compounds read high

Measured: potentiation

COc1ccc(Cc2noc(CN(C)CC3CCN(Cc4ccccc4)CC3)n2)cc1OC
inactive: [1] | [2] | [3] | [4] | [5] | [6] | [7] | [8] | [9] | [10] | [11] | [12] | [13] | [14] | [15] | [16] | [17]

O=C(Nc1nc(N2C(=O)c3ccccc3C2=O)n(-c2ccccc2)n1)c1ccc(Cl)cc1
inactive: [1] | [2] | [3] | [4] | [5] | [6] | [7] | [8] | [9] | [10] | [11] | [12] | [13] | [14] | [15] | [16] | [17]

C/C(=N\N1CCN(C)CC1)c1ccc(Cl)c(Cl)c1
inactive: [1] | [2] | [3] | [4] | [5] | [6] | [7] | [8] | [9] | [10] | [11] | [12] | [13] | [14] | [16] | [17]
active: [15] 13.3%

NS(=O)(=O)c1ccc(Oc2ccc(S(N)(=O)=O)cc2)cc1
inactive: [1] | [2] | [3] | [4] | [5] | [6] | [7] | [8] | [9] | [10] | [11] | [12] | [13] | [14] | [15] | [16] | [17]

COc1ccc(C(=O)CN2CCN(CCN3C(=O)c4cccc5cccc(c45)C3=O)CC2)cc1
inactive: [1] | [2] | [5] | [6] | [7] | [8] | [9] | [10] | [11] | [12] | [13] | [14] | [16] | [17]
active: [3] 21% | [4] 29% | [15] 18.9%

Cc1cc(NC(=O)CCN2CCN(Cc3ccccc3)CC2)ccc1Br
active: [3] 18%
inactive: [1] | [2] | [4] | [5] | [6] | [7] | [8] | [9] | [10] | [11] | [12] | [13] | [14] | [15] | [16] | [17]

Cc1cc(S(=O)(=O)N2CCC(N3CCCCC3)CC2)ccc1-n1cnnn1
inactive: [1] | [2] | [5] | [6] | [7] | [8] | [9] | [10] | [11] | [12] | [13] | [14] | [16] | [17]
active: [3] 11% | [4] 11% | [15] 19.1%

CC(=O)N1CC(c2ccccc2)C(c2ccc(Cl)cc2)=N1 (stereo not given)
inactive: [1] | [2] | [3] | [4] | [5] | [6] | [7] | [8] | [9] | [10] | [11] | [12] | [13] | [14] | [15] | [16] | [17]

O=C(O)CCC(=O)N1CCN(c2nc3ccccc3s2)CC1
inactive: [1] | [2] | [3] | [5] | [6] | [7] | [8] | [9] | [10] | [11] | [12] | [13] | [14] | [16] | [17]
active: [4] 11% | [15] 21.2%

CSc1ccc(S(=O)(=O)NCC(=O)OCC(=O)N(C)Cc2ccccc2)cc1[N+](=O)[O-]
inactive: [1] | [2] | [3] | [4] | [5] | [6] | [7] | [8] | [9] | [10] | [11] | [12] | [13] | [14] | [15] | [16] | [17]

O=[N+]([O-])c1ccc(CN2CCN(c3nc4ccccc4s3)CC2)cc1
inactive: [1] | [2] | [3] | [5] | [6] | [7] | [8] | [9] | [10] | [11] | [12] | [13] | [14] | [16] | [17]
active: [4] 7% | [15] 17.5%

CCOC(=O)C1CCCN(C(=O)CCCn2nnnc2CN2CCOCC2)C1 (stereo not given)
active: [15] 13.4%
inactive: [1] | [2] | [3] | [4] | [5] | [6] | [7] | [8] | [9] | [10] | [11] | [12] | [13] | [14] | [16] | [17]

O=C(CC1C(=O)NCCN1C(=O)Nc1ccccc1)Nc1cc(Cl)cc(Cl)c1 (stereo not given)
active: [4] 15% | [15] 21.1%
inactive: [1] | [2] | [3] | [5] | [6] | [7] | [8] | [9] | [10] | [11] | [12] | [13] | [14] | [16] | [17]

COc1ccc(F)cc1C(=O)C1CCCN(Cc2cccn2-c2ccccn2)C1 (stereo not given)
inactive: [1] | [2] | [3] | [4] | [5] | [6] | [7] | [8] | [9] | [10] | [11] | [12] | [13] | [14] | [15] | [16] | [17]

O=C(O)c1nn(CC(=O)N2CCN(c3ncc(C(F)(F)F)cc3Cl)CC2)c(=O)c2ccccc12
inactive: [1] | [2] | [3] | [4] | [5] | [6] | [7] | [8] | [9] | [10] | [11] | [12] | [13] | [14] | [15] | [16] | [17]
